Hits are enriched below; roughly 4.1% of the tested compounds scored in any of these assays.
PfHsp90 yeast 2: growth inhibition of PfHsp90-expressing yeast, primary screen, antimalarial PfHsp90 inhibitor project, S. cerevisiae, BacTiter-Glo luminescence, single point, set 2; BacTiter-Glo ATP, 48 h; yeast lacking PDR1 and PDR3 efflux regulators; inhibition, % at 9.4 µM; 310,000 tested, 0.32% active; AID 504621, 2011;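 active means every replicate shows inhibition above about 80%, whatever the replicate mean, limit read from the data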;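 further: 0% = DMSO neutral controls and 100% = 20 µM radicicol positive controls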
NALP1 inh: NALP1 inflammasome inhibitors in reconstituted yeast, colorimetric, S. cerevisiae, triplicate retest; AID 2071, 2009; S. cerevisiae NALP1/ASC/caspase-1 growth, X-gal OD620, 72 h; inhibition, % at 10 µM; 280,000 tested, 0.61% active; in the data active means inhibition mostly above about 24%, no sharp cut-off; inactive means mostly below about 32%
tim23-1 inh: growth inhibitors of tim23-1 mutant yeast, primary screen, luminescence, uHTS. S. cerevisiae tim23-1 growth, BacTiter-Glo luminescence, 24 h. inhibition, % at 20 µM. 330,000 tested, 1.3% active;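 active means growth inhibition of the mutant yeast at or above 50%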;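 further: temperature-sensitive mutant grown at 25 °C; plate controls were DMSO-treated mutant yeast for no effect and medium wells lacking yeast for full effect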
NALP3 yeast inh: NALP3 inflammasome inhibitors in reconstituted yeast, primary screen, luminescence, uHTS; Yeast reconstituted NLRP3/ASC/caspase-1, beta-gal luminescence, 24 h; inhibition, % at 10 µM; 330,000 tested, 0.39% active;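 active means inhibition of 50% or more; inactive means inhibition below 50%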;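 further: plate controls were induced DMSO wells for no effect and uninduced yeast grown without galactose for full effect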
tim10-1 inh: growth inhibitors of tim10-1 mutant yeast, primary screen, luminescence, uHTS | S. cerevisiae tim10-1 ts strain growth, BacTiter-Glo, 24 h | inhibition, % at 20 µM | 330,000 tested, 2.2% active;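 active means inhibition of at least 40%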;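 further: mutant grown at 25 °C; 0% = DMSO wells with yeast and 100% = wells holding no yeast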
TIM10 inh: growth inhibitors of isogenic TIM10 control yeast, primary screen, counter-screen for tim10-1 yeast inhibitor project, luminescence, uHTS; S. cerevisiae TIM10 strain growth, BacTiter-Glo luminescence, 24 h; inhibition, % at 10 µM; 330,000 tested, 1.4% active; AID 463195, 2010;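 active means inhibition of 40% or more at the single tested concentration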;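 further: wild-type TIM10 isogenic control strain grown at permissive 25 °C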
Starred values were filed as active, the others as inactive; / = no result shown.

SMILES	PfHsp90 yeast 2	NALP1 inh	tim23-1 inh	NALP3 yeast inh	tim10-1 inh	TIM10 inh
CCC(CC)NC(=O)COn1nnc2ccc(S(=O)(=O)N3CCOCC3)cc21	-11	/	-6	3	-19	2
COc1cc(/C=C2/CCC/C(=C\c3cc(O)c(OC)c(Cl)c3)C2=O)cc(Cl)c1O	14	24*	10	18	4	2
Cc1ccc(N2C(=O)C3C4C=CC(CNC(=S)N5CCN(c6ccccn6)CC5)(O4)C3C2=O)cc1 (stereo not drawn)	104*	-13	2	22	16	3
Cc1nnc(N=c2ssnc2Cl)o1	143*	/	39	12	27	28
CSc1nc2nc(-c3ccccc3)cc(C(F)(F)F)n2n1	-48	27*	-4	14	0	3
Fc1ccc(Nc2nc(N3CCOCC3)c3ccccc3n2)cc1	-3	14	5	23	3	-7
COc1ccc(N2CCN(CCC(O)c3ccc4ccccc4c3)CC2)cc1 (stereo not drawn)	-8	40*	-22	28	-27	-67
COc1ccc(CCNC(=S)NNC(=O)c2c(Br)c(C)nn2C)cc1OC	-11	-8	8	8	13	2
CO/N=C(\c1nonc1N)N1CCN(c2ccc([N+](=O)[O-])cc2Cl)CC1	26	13	16	33	25	8
O=C(O)c1ccccc1SC1CC(=O)N(c2ccccc2)C1=O (stereo not drawn)	24	57*	36	18	33	7
O=[N+]([O-])c1ccc(Sc2cccc[n+]2[O-])c2nonc12	97*	3	/	/	/	/
C/C(=N\NC(=S)NC1CCCCC1)c1ccccc1	-43	7	30	4	23	-6
COC(=O)CC(N)c1ccc(OC)c2ccccc12 (stereo not drawn)	18	36*	-5	25	13	-24
COc1ccc(C2CC(c3ccccc3)=NN2C(=S)Nc2ccccc2)cc1 (stereo not drawn)	16	-8	19	3	26	29
Clc1ccc(Cc2nnc(-c3ccccc3Br)o2)cc1	-5	42	4	34	13	-9
COc1ccc(/C=N/n2c(N)nc3ccccc32)cc1OC	3	-1	-1	17	-7	-4
CCn1c(SCC(=O)Nc2ccc3c(c2)OCCO3)nnc1C1CC1	-8	26	-6	3	-12	1
Cc1c(Cl)cccc1NC(=O)CN(C1CCCCC1)S(C)(=O)=O	10	11	11	16	7	6
CN(C)N1C(N)=C(C#N)C(c2ccc(Br)cc2)C2=C1CC(C)(C)CC2=O (stereo not drawn)	-2	27	-2	-3	0	4
Cc1c(OCC(=O)C(C)(C)C)ccc2c(-c3ccccc3)cc(=O)oc12	96*	8	2	31	-28	-108
CC(=NNC(=S)Nc1cccc(Cl)c1)c1ccccn1	124*	/	/	/	/	/
COc1cccc(C(=O)Nc2cccc3ccccc23)c1OC	19	16	36	35	25	-6
O=C(Cn1cnc2c(nnn2Cc2ccccc2F)c1=O)OCc1ccccc1	-19	26*	4	-5	11	12
CC(=O)c1cccc(CN2CCC(n3nccc3NC(=O)CCOc3ccccc3)CC2)c1	-6	31*	-1	18	-3	4
CC(=O)Nc1cc(C)nn1-c1nc(C)cc(C)n1	11	-20	2	-2	9	-15
SMILES	PfHsp90 yeast 2	NALP1 inh	tim23-1 inh	NALP3 yeast inh	tim10-1 inh	TIM10 inh
Cc1noc(C)c1CSCC(=O)Nc1nc2ccc(S(C)(=O)=O)cc2s1	/	/	-6	19	1	-8
CSCC[C@@H](C(=O)O)N1Cc2ccccc2C1=O	-8	39*	-15	14	-2	-5
CC(=O)c1c(O)cc(C)n(-c2ccc(F)cc2)c1=O	0	29*	1	10	6	-14
NC(=O)COc1ccc(/C=N/NS(=O)(=O)c2ccccc2)cc1	-4	40*	-4	2	2	3
CCCOC(=O)c1ccc(Oc2cn[nH]c2-c2ccc(OC)cc2O)cc1	106*	-4	-2	20	-4	32
CCC1S/C(=C(\C#N)C(=O)NCc2ccco2)N(c2ccc(Br)cc2)C1=O (stereo not drawn)	-15	22*	26	11	17	3
COc1ccc(NC(=O)Cn2cnc3c(cnn3C(C)(C)C)c2=O)cc1OC	9	31*	1	-7	1	-18
OCC#CCSc1nnc(-c2ccncc2)o1	1	31*	-3	-2	9	8
CC(=O)c1ccccc1NC(=O)COC(=O)CCC1CCCC1	-34	/	10	14	6	-5
Cc1ccc2c(c1)c(N=Nc1ccc([N+](=O)[O-])cc1)c(O)n2C	25	33*	0	9	18	-9
CC(C)(C)C(=O)NC(=S)Nc1ccccc1N1CCCC1	-2	-4	6	-28	39	26
O=C(NNC(=O)C1CCN(c2ncccn2)CC1)c1ccc(F)cc1	12	7	-1	3	-11	1
O=C(c1ccc(CS(=O)Cc2ccc(Cl)cc2)o1)N1CCN(c2ccccc2F)CC1 (stereo not drawn)	0	1	23	10	10	14
Cc1sc2nc(CSc3nc4ccccc4s3)[nH]c(=O)c2c1C	/	36*	7	5	26	25
O=C(CCCNC(=O)c1ccc(Cl)cc1)OCc1cccc(Br)c1	113*	/	20	25	-10	-17
O=S(=O)(CC=CCS(=O)(=O)c1ccccc1)c1ccccc1	0	/	/	/	/	/
COc1ccc(NS(=O)(=O)c2cccc(C(=O)N/N=C(/C)c3ccc(-n4ccnc4)cc3)c2)cc1	-5	/	/	/	/	/
O=C(O)c1ccccc1/C=N/n1c(C2CCCCC2)n[nH]c1=S	-22	-6	-3	10	-7	9
CCOC(=O)C1=CNS(=O)(=O)NC1c1ccc(C(F)(F)F)cc1 (stereo not drawn)	4	/	30	/	4	-13
Oc1cc(-c2ccc(N3CCCCC3)nc2)cc2cccnc12	111*	/	34	25	1	0
Cn1c(COc2ccc(F)cc2)nc2ccccc21	-2	7	11	39	-43	-5
NC(=O)C1CCN(CC(=O)Nc2ccc3c(c2)OCCO3)CC1	1	/	7	1	5	8
Cc1ccc(NC(=O)c2cc(N3C(=O)C=CC3=O)ccc2Cl)cc1C	110*	15	14	5	21	-1
